Holding throughout (assay): DAPPL (digital affinity profiling via proximity ligation, sequencing); 10 mM Tris-HCl pH 7.5, 50 mM NaCl, 1 mM DTT, 4% glycerol, room temperature, 30 min; GST-TFs on glutathione beads, 16-mer random dsDNA library, 0.1% formaldehyde crosslink after washing; high values mean tight binding
The target in one assay is T1, FLI1 (Homo sapiens, UniProt Q01543 1-452).
T1 sequence: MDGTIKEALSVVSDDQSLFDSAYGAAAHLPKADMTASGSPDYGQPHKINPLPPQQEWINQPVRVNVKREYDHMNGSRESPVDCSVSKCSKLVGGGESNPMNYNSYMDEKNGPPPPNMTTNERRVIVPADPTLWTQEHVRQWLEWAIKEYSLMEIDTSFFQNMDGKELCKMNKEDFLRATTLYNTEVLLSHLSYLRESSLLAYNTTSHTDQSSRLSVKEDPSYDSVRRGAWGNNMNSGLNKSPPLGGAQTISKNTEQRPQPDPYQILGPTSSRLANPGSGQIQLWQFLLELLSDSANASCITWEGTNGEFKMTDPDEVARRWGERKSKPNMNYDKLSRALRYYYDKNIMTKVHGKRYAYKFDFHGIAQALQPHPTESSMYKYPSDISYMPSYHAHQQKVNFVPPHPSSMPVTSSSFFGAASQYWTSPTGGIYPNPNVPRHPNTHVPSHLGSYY
Particulars: protein: recombinant; tags: N-terminal GST; dsDNA, one strand shown. Summed up: (§1)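 The binding signal reported is, for every hexamer, its read frequency for a factor over its read frequency for the tag-only sample. Reads came from pools of yeast-expressed, GST-fused human transcription factors on glutathione beads, barcoded with DNA and mixed with that sample, which were incubated with 200 nmole of a random double-stranded 16-mer DNA library in Tris/NaCl/DTT/glycerol buffer at room temperature for 30 min. After washing, the pools were crosslinked with 0.1% formaldehyde, proximity-ligated with BsaI/T4 ligase for 1 h at 37 °C, PCR-amplified and sequenced on an Illumina NextSeq500.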

In another assay the target is T2, ELK1 (Homo sapiens, UniProt P19419 1-428).
T2 sequence: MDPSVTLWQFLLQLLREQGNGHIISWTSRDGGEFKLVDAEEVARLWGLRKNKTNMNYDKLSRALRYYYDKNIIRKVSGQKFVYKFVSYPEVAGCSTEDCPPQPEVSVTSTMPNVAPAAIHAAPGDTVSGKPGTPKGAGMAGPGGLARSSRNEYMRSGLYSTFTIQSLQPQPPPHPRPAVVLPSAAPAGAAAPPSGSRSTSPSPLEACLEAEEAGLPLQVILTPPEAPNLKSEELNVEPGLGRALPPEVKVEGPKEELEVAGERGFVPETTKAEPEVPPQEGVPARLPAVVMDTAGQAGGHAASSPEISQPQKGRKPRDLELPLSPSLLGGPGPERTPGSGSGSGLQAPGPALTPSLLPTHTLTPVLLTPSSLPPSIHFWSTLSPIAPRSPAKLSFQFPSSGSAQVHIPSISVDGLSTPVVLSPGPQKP
Conditions: protein: recombinant; tags: N-terminal GST; dsDNA, one strand shown. Summed up: as §1

The next assay has as its target T3, GABPA (Homo sapiens, UniProt Q06546 1-454).
T3 sequence: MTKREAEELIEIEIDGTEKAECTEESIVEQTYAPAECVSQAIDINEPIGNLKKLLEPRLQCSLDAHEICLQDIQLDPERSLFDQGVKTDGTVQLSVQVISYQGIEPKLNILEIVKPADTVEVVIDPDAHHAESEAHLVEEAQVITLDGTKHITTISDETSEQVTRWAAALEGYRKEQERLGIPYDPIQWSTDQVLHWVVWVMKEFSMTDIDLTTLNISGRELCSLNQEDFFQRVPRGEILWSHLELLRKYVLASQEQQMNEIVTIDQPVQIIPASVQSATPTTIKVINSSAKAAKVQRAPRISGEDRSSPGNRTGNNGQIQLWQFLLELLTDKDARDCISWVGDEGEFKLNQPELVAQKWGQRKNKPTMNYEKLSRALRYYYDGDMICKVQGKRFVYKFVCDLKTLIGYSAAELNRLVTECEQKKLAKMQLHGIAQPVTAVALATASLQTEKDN
Conditions: protein: recombinant; tags: N-terminal GST; dsDNA, one strand shown. The essentials: as §1

Another assay deals with T4, ERG (Homo sapiens, UniProt P11308 1-479).
T4 sequence: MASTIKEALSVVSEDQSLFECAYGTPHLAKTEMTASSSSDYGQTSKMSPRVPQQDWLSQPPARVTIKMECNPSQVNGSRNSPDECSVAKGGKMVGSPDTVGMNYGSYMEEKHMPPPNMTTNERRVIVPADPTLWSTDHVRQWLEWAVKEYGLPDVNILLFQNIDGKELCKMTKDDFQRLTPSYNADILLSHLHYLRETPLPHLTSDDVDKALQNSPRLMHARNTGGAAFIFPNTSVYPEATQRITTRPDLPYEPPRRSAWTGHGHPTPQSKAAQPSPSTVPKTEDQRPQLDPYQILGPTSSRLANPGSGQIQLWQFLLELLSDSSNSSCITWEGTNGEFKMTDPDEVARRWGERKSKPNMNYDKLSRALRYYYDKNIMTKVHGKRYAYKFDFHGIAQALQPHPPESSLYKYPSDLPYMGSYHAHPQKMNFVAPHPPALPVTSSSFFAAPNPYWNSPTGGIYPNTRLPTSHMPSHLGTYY
Conditions: protein: recombinant; tags: N-terminal GST; dsDNA, one strand shown. Summed up: as §1

A further assay concerns the target ELF1 (Homo sapiens, UniProt P32519 1-619). Particulars: protein: recombinant; tags: N-terminal GST; dsDNA, one strand shown. Summed up:
as §1

The target in another assay is T5, EHF (Homo sapiens, UniProt Q9NZC4 1-300).
T5 sequence: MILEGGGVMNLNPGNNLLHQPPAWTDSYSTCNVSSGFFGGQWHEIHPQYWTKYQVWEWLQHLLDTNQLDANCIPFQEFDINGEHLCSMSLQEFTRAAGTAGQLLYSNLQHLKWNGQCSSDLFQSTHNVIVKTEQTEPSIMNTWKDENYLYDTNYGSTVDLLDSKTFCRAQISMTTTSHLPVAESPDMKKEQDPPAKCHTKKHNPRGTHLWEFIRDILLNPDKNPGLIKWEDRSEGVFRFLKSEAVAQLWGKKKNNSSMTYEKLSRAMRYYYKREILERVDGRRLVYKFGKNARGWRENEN
Conditions: protein: recombinant; tags: N-terminal GST; dsDNA, one strand shown. The essentials:
as §1

The target of the next assay is SPI1 (Homo sapiens, UniProt P17947 1-270). Particulars: protein: recombinant; tags: N-terminal GST; dsDNA, one strand shown. Summed up: as §1
The target of the next assay is SPIB (Homo sapiens, UniProt Q01892 1-262). Conditions: protein: recombinant; tags: N-terminal GST; dsDNA, one strand shown. The essentials: as §1
SPIB, sequence (Q01892 whole entry): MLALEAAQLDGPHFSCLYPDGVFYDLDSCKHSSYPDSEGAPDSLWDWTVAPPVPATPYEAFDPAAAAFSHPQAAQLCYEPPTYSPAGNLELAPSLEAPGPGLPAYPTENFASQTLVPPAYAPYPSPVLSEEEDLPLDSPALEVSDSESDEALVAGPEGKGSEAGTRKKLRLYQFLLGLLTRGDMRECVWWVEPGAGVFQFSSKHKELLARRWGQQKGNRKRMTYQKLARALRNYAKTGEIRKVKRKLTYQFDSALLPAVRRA
The target of the next assay is T6, ELK3 (Homo sapiens, UniProt P41970 1-407).
T6 sequence: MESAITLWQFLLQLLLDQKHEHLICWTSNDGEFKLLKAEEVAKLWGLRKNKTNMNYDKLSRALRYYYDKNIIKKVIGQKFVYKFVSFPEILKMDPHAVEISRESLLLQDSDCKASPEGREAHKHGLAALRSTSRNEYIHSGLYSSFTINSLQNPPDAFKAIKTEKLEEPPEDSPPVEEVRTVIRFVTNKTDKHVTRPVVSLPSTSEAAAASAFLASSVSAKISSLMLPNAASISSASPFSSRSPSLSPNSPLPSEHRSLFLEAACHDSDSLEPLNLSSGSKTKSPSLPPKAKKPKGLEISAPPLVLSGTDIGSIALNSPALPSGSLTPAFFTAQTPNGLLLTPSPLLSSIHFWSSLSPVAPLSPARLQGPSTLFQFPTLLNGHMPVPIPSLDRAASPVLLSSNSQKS
Conditions: protein: recombinant; tags: N-terminal GST; dsDNA, one strand shown. Summed up: as §1

The next assay deals with T7, FEV (Homo sapiens, UniProt Q99581 1-238).
T7 sequence: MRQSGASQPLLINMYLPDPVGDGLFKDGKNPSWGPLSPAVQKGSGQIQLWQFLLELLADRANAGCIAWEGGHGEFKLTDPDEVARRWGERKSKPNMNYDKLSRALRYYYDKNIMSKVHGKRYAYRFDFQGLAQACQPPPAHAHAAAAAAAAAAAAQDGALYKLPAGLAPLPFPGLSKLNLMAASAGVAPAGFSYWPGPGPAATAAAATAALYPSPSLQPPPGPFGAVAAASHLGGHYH
Conditions: protein: recombinant; tags: N-terminal GST; dsDNA, one strand shown. Summed up:
as §1

The next assay has as its target ETV5 (Homo sapiens, UniProt P41161 1-510). Particulars: protein: recombinant; tags: N-terminal GST; dsDNA, one strand shown. Summed up:
as §1

In a further assay the target is HSF1 (Homo sapiens, UniProt Q00613 1-529). Conditions: protein: recombinant; tags: N-terminal GST; chain copies: 3; dsDNA, one strand shown. The essentials:
as §1

Another assay has as its target T8, SPIC (Homo sapiens, UniProt Q8N5J4 1-248).
T8 sequence: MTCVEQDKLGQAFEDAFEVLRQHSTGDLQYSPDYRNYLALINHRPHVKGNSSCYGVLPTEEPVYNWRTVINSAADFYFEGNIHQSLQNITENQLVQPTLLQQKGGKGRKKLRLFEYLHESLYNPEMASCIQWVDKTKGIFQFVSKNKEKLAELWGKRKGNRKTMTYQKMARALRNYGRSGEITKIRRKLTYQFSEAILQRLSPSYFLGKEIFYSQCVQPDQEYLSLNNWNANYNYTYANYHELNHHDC
Conditions: protein: recombinant; tags: N-terminal GST; dsDNA, one strand shown. The essentials: as §1

For the next assay, the target named is ELF4 (Homo sapiens, UniProt Q99607 1-663). Conditions: protein: recombinant; tags: N-terminal GST; dsDNA, one strand shown. Summed up:
as §1

The next assay deals with T9, ELK4 (Homo sapiens, UniProt P28324-2 1-405).
T9 sequence: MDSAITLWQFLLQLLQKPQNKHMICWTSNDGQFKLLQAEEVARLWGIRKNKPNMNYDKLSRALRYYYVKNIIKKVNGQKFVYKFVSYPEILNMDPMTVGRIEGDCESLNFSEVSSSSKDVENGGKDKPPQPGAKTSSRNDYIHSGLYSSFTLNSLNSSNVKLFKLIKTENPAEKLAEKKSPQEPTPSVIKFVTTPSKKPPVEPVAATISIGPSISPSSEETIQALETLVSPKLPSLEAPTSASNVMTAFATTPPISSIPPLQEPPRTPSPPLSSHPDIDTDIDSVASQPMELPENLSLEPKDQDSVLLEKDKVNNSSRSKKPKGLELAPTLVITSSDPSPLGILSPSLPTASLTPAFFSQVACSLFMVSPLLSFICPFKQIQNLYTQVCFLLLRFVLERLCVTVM
Conditions: protein: recombinant; tags: N-terminal GST; dsDNA, one strand shown. The essentials: as §1

In the next assay the target is T10, ETV2 (Homo sapiens, UniProt O00321 1-342).
T10 sequence: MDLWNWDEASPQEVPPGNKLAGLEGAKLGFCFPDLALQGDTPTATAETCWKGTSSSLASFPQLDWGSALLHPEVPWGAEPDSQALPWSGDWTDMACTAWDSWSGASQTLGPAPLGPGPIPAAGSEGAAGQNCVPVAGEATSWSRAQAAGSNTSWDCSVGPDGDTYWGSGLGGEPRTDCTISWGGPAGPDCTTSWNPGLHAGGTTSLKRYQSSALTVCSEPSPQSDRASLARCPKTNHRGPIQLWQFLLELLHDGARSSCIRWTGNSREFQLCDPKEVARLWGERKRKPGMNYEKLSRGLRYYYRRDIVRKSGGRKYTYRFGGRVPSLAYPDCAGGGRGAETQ
Conditions: protein: recombinant; tags: N-terminal GST; dsDNA, one strand shown. Summed up:
as §1

Another assay concerns the target T11, ELF3 (Homo sapiens, UniProt P78545 1-371).
T11 sequence: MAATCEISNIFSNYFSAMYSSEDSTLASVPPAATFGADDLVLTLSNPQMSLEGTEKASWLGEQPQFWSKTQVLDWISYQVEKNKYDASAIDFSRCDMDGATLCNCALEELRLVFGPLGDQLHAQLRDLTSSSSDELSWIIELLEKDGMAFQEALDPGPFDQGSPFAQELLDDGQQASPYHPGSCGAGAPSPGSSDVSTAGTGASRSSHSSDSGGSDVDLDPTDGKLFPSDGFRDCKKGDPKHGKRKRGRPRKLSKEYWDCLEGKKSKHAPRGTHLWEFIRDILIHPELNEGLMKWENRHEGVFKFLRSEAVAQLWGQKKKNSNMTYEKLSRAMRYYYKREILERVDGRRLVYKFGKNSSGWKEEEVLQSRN
Conditions: protein: recombinant; tags: N-terminal GST; dsDNA, one strand shown. The essentials:
as §1

A further assay has as its target CRX (Homo sapiens, UniProt O43186 1-299). Particulars: protein: recombinant; tags: N-terminal GST; dsDNA, one strand shown. The essentials:
as §1

The next assay addresses ETV1 (Homo sapiens, UniProt P50549 1-477). Conditions: protein: recombinant; tags: N-terminal GST; dsDNA, one strand shown. The essentials: as §1

ELF4, sequence (Q99607 whole entry): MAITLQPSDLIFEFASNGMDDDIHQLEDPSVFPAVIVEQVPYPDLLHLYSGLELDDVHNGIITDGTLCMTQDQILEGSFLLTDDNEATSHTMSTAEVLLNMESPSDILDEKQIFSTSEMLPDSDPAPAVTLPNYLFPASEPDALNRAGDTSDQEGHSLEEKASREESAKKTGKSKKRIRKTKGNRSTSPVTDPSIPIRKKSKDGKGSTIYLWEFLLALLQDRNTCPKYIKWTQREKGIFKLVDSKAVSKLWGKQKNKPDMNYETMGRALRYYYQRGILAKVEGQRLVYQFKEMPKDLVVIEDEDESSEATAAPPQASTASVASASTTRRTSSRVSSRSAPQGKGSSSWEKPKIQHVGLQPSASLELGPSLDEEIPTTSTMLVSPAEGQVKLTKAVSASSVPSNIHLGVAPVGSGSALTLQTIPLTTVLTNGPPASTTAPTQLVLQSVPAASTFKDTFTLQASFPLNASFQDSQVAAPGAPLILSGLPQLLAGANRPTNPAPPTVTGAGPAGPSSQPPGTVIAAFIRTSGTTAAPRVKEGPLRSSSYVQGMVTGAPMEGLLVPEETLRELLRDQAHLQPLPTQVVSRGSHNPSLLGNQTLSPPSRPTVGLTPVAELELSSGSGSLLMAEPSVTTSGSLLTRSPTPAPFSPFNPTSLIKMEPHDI
HSF1, sequence (Q00613 whole entry): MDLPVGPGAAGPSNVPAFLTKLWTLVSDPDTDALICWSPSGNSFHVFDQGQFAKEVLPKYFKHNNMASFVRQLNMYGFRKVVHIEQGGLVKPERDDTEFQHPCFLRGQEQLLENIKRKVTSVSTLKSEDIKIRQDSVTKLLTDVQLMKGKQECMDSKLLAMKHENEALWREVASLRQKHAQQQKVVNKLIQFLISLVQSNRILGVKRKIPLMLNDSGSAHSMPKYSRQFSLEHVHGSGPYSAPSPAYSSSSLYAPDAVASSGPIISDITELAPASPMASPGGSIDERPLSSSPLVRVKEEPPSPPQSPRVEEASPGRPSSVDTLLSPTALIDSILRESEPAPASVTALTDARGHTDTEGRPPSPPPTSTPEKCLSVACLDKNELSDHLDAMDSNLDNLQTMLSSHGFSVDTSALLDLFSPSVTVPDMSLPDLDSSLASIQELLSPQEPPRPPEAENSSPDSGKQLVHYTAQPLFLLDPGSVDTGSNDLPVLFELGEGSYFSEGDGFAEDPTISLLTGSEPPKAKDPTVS
ELF1, sequence (P32519 whole entry): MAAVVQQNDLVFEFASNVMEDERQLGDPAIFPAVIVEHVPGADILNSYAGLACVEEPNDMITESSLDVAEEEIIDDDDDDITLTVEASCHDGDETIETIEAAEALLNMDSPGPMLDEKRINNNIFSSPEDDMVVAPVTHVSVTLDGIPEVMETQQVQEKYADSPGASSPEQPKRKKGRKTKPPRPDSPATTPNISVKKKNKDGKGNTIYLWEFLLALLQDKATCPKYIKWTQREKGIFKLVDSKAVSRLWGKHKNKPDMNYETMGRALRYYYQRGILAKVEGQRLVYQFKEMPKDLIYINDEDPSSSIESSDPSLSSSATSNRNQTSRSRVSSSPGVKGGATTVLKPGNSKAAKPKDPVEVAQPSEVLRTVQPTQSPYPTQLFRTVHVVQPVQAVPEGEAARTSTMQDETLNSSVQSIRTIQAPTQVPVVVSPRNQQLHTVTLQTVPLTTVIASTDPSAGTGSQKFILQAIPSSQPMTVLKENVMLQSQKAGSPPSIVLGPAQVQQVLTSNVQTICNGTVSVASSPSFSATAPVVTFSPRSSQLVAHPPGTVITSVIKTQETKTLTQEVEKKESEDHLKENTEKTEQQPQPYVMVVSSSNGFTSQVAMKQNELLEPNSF
ETV5, sequence (P41161 whole entry): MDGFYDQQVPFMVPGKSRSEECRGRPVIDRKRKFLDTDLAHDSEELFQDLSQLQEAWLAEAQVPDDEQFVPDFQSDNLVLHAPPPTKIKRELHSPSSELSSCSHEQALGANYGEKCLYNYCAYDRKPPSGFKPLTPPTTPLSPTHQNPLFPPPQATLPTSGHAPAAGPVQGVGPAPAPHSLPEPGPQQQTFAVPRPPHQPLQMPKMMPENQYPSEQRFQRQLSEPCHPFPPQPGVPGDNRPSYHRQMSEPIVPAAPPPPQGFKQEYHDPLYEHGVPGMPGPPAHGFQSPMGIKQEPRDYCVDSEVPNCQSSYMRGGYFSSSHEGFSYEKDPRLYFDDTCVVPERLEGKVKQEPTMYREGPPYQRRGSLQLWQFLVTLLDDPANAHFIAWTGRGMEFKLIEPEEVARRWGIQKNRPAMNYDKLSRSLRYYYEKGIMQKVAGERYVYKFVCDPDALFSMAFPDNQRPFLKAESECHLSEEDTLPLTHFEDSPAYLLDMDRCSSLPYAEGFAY
ETV1, sequence (P50549 whole entry): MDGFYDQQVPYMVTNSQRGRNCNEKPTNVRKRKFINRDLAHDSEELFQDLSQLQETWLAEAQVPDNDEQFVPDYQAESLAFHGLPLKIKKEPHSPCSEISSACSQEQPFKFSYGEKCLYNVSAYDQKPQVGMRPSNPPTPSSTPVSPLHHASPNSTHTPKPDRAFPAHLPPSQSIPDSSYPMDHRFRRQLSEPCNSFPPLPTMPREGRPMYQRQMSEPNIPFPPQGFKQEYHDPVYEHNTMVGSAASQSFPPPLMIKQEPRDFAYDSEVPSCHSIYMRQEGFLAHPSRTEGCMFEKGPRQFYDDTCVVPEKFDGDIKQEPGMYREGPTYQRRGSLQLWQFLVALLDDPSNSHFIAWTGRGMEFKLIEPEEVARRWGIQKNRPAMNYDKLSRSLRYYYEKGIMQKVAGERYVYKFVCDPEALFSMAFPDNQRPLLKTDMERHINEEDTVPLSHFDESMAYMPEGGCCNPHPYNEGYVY
CRX, sequence (O43186 whole entry): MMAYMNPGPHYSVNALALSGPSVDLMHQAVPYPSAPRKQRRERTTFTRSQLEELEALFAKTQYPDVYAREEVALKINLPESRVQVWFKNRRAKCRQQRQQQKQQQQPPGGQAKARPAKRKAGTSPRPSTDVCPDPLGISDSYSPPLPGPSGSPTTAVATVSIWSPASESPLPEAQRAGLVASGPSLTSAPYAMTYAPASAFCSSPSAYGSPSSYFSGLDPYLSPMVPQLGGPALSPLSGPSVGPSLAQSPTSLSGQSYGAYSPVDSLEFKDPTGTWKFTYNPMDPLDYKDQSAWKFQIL

As for TTTTTA, the binding signal with FLI1 was 1.23 fold enrichment (6-mer frequency, TF over GST control); with ELK1, 1.2 fold enrichment (6-mer frequency, TF over GST control); with GABPA, 1.23 fold enrichment (6-mer frequency, TF over GST control); in the assay with ERG, 1.25 fold enrichment (6-mer frequency, TF over GST control); with ELF1, 1.35 fold enrichment (6-mer frequency, TF over GST control); with EHF, 1.37 fold enrichment (6-mer frequency, TF over GST control). Moreover, the binding signal with SPI1 was 1.47 fold enrichment (6-mer frequency, TF over GST control); with SPIB, 1.37 fold enrichment (6-mer frequency, TF over GST control); with ELK3, 1.3 fold enrichment (6-mer frequency, TF over GST control); with FEV, 1.34 fold enrichment (6-mer frequency, TF over GST control); in the assay with ETV5, 1.3 fold enrichment (6-mer frequency, TF over GST control); in the assay with HSF1 it was 1.42 fold enrichment (6-mer frequency, TF over GST control). For the same sequence, the binding signal is 1.32 fold enrichment (6-mer frequency, TF over GST control) with SPIC; 1.34 fold enrichment (6-mer frequency, TF over GST control) in the assay with ELF4; 1.37 fold enrichment (6-mer frequency, TF over GST control) with ELK4; 1.38 fold enrichment (6-mer frequency, TF over GST control) with ETV2; 1.43 fold enrichment (6-mer frequency, TF over GST control) with ELF3; 1.65 fold enrichment (6-mer frequency, TF over GST control) in the assay with CRX. Also, the binding signal with ETV1 is 1.32 fold enrichment (6-mer frequency, TF over GST control).

These data come from article PMC7862700, “An all-to-all approach to the identification of sequence-specific readers for epigenetic DNA modifications on cytosine”.
